Shown are actives, neighbours in structure and some others; about 1.6% of the full set was active somewhere.
KCNQ2 pot: enhances the rat KCNQ2 potassium channel | O88943 | CHO-K1 KCNQ2, FluxOR thallium flux fluorescence; hits give high values | B-score at 10 µM | 310,000 tested, 0.54% active | AID 2239;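 active = fluorescence ratio B-score at least 3 SD of library B-scores, with initial fluorescence B-score within 3 of them, cut at about 5.3 in these data; same plate scores as AID 2156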;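 also: B-score of peak minus minimum over baseline fluorescence ratio after K+ and Tl+ stimulus; positive B-score means potentiation of KCNQ2 with more thallium influx and brighter signal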
Target sequence (O88943 whole entry, looked up): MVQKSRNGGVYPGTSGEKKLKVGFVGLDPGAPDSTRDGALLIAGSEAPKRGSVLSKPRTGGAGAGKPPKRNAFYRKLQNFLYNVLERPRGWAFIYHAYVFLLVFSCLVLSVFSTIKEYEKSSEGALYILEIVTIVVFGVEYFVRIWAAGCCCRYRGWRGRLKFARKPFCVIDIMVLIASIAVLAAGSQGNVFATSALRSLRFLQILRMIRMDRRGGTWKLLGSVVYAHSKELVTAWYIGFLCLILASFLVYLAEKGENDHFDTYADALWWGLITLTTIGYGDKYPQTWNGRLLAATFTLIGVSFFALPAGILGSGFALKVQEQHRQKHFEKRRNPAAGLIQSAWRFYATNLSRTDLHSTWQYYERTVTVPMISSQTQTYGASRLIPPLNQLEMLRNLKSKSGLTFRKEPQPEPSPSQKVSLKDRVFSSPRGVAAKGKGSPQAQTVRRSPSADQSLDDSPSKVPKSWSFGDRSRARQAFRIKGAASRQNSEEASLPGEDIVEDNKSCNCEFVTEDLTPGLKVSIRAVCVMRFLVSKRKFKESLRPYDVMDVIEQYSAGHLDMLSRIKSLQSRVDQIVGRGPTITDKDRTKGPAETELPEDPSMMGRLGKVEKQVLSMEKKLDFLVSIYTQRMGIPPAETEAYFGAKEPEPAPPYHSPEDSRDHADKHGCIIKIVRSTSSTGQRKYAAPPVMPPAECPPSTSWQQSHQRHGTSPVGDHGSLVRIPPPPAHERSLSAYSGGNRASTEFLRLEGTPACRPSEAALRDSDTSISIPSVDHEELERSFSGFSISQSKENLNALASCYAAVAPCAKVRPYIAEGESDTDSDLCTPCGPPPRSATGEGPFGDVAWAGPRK
KCNQ2 inh: blocks the rat KCNQ2 potassium channel. O88943. CHO-K1 KCNQ2, FluxOR thallium flux, 20 min; hits give low values. B-score at 10 µM. 310,000 tested, 1.1% active;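 active = fluorescence ratio B-score at most minus 3 library SDs, with starting brightness B-score within 2 library SDs, cut at about -5.5 in these data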
* = called active by the depositor.

How did CCOC(=O)c1c(NC(=S)Nc2ccc(OC)cc2)sc2c1CCC2 do in these assays?
KCNQ2 inh: inactive

Results for Cc1c(Cl)cccc1NC(=S)N1CCCN(Cc2ccc(F)cc2)C1 ?
KCNQ2 inh: inactive

What do the screens show for `CCC(NC(=O)N(Cc1ccccc1)Cc1ccc2c(c1)OCO2)(C(F)(F)F)C(F)(F)F`?
KCNQ2 pot: -8.1; KCNQ2 inh: -8.1*

Results for CC(NC(=O)CC12CC3CC(CC(C3)C1)C2)C(=O)O (centres undefined) ?
KCNQ2 pot: 1.2; KCNQ2 inh: inactive

What do the screens show for `COc1ccc(CNC(=O)Nc2cccs2)cc1OC`?
KCNQ2 pot: 1.9; KCNQ2 inh: inactive

What do the screens show for `CC1=[N+]([O-])C(C)(C)N(O)C1(C)C`?
KCNQ2 pot: 1.5; KCNQ2 inh: inactive

What do the screens show for `CCN(Cc1ccccc1)C(=O)c1ccc(C(=O)N(CC)Cc2ccccc2)cc1`?
KCNQ2 inh: inactive

How did Cc1cccc(N=Nc2ccc(O)c3ncccc23)c1 do in these assays?
KCNQ2 pot: 6.9*; KCNQ2 inh: inactive

Results for Cc1cnccc1CNC(=O)C1CCC(=O)N(Cc2ccc(Cl)cc2)C1 (centres undefined) ?
KCNQ2 inh: inactive

What do the screens show for `CC(=O)c1c(C)[nH]c(C(=O)Nc2nc(-c3ccc(-c4ccccc4)cc3)cs2)c1C`?
KCNQ2 pot: -7.6; KCNQ2 inh: -7.6*

Results for CC1CCCN(C(C(=O)Nc2ccc3c(c2)OCCO3)c2ccccc2)C1 (centres undefined) ?
KCNQ2 inh: inactive

Results for COc1ccccc1C(=O)NCCSCc1ccccc1Cl ?
KCNQ2 pot: -6.4; KCNQ2 inh: -6.4*

What do the screens show for `CSc1ccccc1NC(=O)Nc1cccc(Cl)c1C`?
KCNQ2 pot: 0.05; KCNQ2 inh: inactive

What do the screens show for `COc1cccc2c1cc1c(=O)n(CC(=O)N3CCCCCC3)nc(C)n12`?
KCNQ2 pot: -5.7; KCNQ2 inh: -5.7*

What do the screens show for `C=CCNC(=S)NNC(=O)c1ccc([N+](=O)[O-])cc1`?
KCNQ2 inh: inactive

Results for CN1CCN(Cc2cccc(Oc3ccccc3)c2)CC1 ?
KCNQ2 pot: 0.44; KCNQ2 inh: inactive

What do the screens show for `CCCCn1c(-c2csc3ccccc23)n[nH]c1=S`?
KCNQ2 pot: 0.12; KCNQ2 inh: inactive

What do the screens show for `CCOC(=O)C1(CCOc2ccccc2)CCN(Cc2cccc3nonc23)CC1`?
KCNQ2 pot: -6.2; KCNQ2 inh: -6.2*

How did O/N=C(/CCc1ccccc1)c1ccc2c(c1)OCCO2 do in these assays?
KCNQ2 pot: -5.9; KCNQ2 inh: -5.9*

How did Cc1cc(Cl)ccc1OC(C)C(=O)N1CCCN(C(=O)C(C)Oc2ccc(Cl)cc2C)CC1 (centres undefined) do in these assays?
KCNQ2 pot: -6.2; KCNQ2 inh: -6.2*

How did COc1ccccc1C(=O)NC(CCSC)C(=O)N1CCC(Cc2ccccc2)CC1 (centres undefined) do in these assays?
KCNQ2 pot: -7.2; KCNQ2 inh: -7.2*

How did C=CCn1c(SCc2c(C)noc2C)nc2sc(C)c(C)c2c1=O do in these assays?
KCNQ2 pot: -6.5; KCNQ2 inh: -6.5*

What do the screens show for `Cn1c(CC(=O)Nc2ccccc2Cl)nnc1SCC(=O)Nc1nncs1`?
KCNQ2 inh: inactive

Results for OC(COc1ccc(Br)cc1)CN1CCC(Cc2ccccc2)CC1 (centres undefined) ?
KCNQ2 inh: inactive

Results for Cc1ccc(-c2cc(C(=O)Nc3nccs3)c3ccccc3n2)c(C)c1 ?
KCNQ2 inh: inactive

What do the screens show for `Cc1ccccc1Nc1nc(N)nc(COC(=O)C2CCCCC2)n1`?
KCNQ2 pot: 7.7*; KCNQ2 inh: inactive

What do the screens show for `CCCOC(=O)c1ccc(Oc2c(-c3ccc(OCC)cc3O)n[nH]c2C)cc1`?
KCNQ2 inh: inactive

How did COc1ccc2nc(SCC(=O)N(C)CC(=O)Nc3ccc(F)cc3)[nH]c2c1 do in these assays?
KCNQ2 pot: 0.71; KCNQ2 inh: inactive

Results for COc1cc(NC(=O)Cn2ccsc2=N)cc(OC)c1 ?
KCNQ2 pot: 1.5; KCNQ2 inh: inactive

What do the screens show for `CCn1nc(C)cc1C(=O)Sc1cccc(Cl)c1`?
KCNQ2 inh: inactive

Results for COc1ccc(CN(CCN(C)C)c2ccccn2)cc1 ?
KCNQ2 pot: 1.3; KCNQ2 inh: inactive

What do the screens show for `COc1ccc(C(C)C)cc1S(=O)(=O)N1CCC(C(=O)N2CCN(C)CC2)CC1`?
KCNQ2 inh: inactive

Results for CC1(C)SC(=S)N(/N=C/c2ccc(O)cc2)C1N(O)C(=O)Nc1ccc([N+](=O)[O-])cc1 (centres undefined) ?
KCNQ2 pot: -7.5; KCNQ2 inh: -7.5*

What do the screens show for `CCN(CC)CCCNC(=O)c1ccc(N2CCCCC2)c(NS(=O)(=O)c2ccc(C)cc2)c1`?
KCNQ2 inh: inactive

How did CCn1c(CN2CCN(c3ccc(Cl)cc3)CC2)nc2ccccc21 do in these assays?
KCNQ2 pot: -5.6; KCNQ2 inh: -5.6*

What do the screens show for `CCC(C)C(NS(=O)(=O)c1ccc(C)cc1)C(=O)NCCCN1CCOCC1` (centres undefined)?
KCNQ2 pot: -5.6; KCNQ2 inh: -5.6*

Results for COc1ccc(/C=C2\C(=O)NCC(=O)N2Cc2ccccc2)cc1 ?
KCNQ2 inh: inactive

Results for Cc1ccc(N(C(=O)Nc2ccccc2)C2=NCCC2)cc1 ?
KCNQ2 inh: inactive

How did CCN(CC)C(=O)C1c2ccccc2Oc2ccccc21 do in these assays?
KCNQ2 inh: inactive

How did Cn1c(-c2ccccc2)c[n+]2c1-c1ccccc1C2 do in these assays?
KCNQ2 inh: inactive

What do the screens show for `CCC(C)N(C(=O)COc1ccccc1C(=O)NCc1ccccc1)C1CCS(=O)(=O)C1` (centres undefined)?
KCNQ2 inh: inactive

What do the screens show for `Cc1[nH]c(C)c(S(=O)(=O)N2CCN(c3cccc(Cl)c3)CC2)c1C(=O)N1CCCCC1`?
KCNQ2 inh: inactive

What do the screens show for `Oc1c(Br)cc(Br)cc1C=NCc1ccccc1`?
KCNQ2 inh: inactive

Results for COc1ccc(NC(=O)CN(c2ccc(F)cc2)S(=O)(=O)c2ccccc2)c(OC)c1 ?
KCNQ2 inh: inactive

What do the screens show for `O=C(CN1C(=O)COc2ccc(S(=O)(=O)N3CCCC3)cc21)NC1CC1`?
KCNQ2 inh: inactive

Results for COc1cccc(CNC(=O)Cc2ccc(OC)c(S(=O)(=O)N3CCOCC3)c2)c1 ?
KCNQ2 pot: 1.1; KCNQ2 inh: inactive

Results for COC(=O)C1=C(C)N(Cc2ccccc2)C(=O)N[C@H]1c1ccccc1 ?
KCNQ2 inh: inactive

What do the screens show for `Cc1cccc(C(=O)NC(=S)N2CCc3ccccc3C2)c1`?
KCNQ2 pot: 8.4*; KCNQ2 inh: inactive

Results for O=C(Nc1nc2ccc(F)cc2s1)c1ccccn1 ?
KCNQ2 pot: 16*; KCNQ2 inh: inactive

What do the screens show for `COc1ccc2cc(C(=O)N3CCN(c4cccc(C)c4C)CC3)[nH]c2c1`?
KCNQ2 pot: -6.2; KCNQ2 inh: -6.2*

How did CC(=O)c1ccc(NC(=O)c2ccc(CSc3ccccc3)o2)cc1 do in these assays?
KCNQ2 pot: 1.1; KCNQ2 inh: inactive
